Drawing on publication PMC7862700, “An all-to-all approach to the identification of sequence-specific readers for epigenetic DNA modifications on cytosine”, this text covers binding signal for 1 sequence.

What all share (assay): DAPPL (digital affinity profiling via proximity ligation, sequencing); 10 mM Tris-HCl pH 7.5, 50 mM NaCl, 1 mM DTT, 4% glycerol, room temperature, 30 min; GST-TFs on glutathione beads, 16-mer random dsDNA library, 0.1% formaldehyde crosslink after washing; high values mean tight binding
The target in one assay is T1, FEV (Homo sapiens, UniProt Q99581 1-238).
T1 sequence: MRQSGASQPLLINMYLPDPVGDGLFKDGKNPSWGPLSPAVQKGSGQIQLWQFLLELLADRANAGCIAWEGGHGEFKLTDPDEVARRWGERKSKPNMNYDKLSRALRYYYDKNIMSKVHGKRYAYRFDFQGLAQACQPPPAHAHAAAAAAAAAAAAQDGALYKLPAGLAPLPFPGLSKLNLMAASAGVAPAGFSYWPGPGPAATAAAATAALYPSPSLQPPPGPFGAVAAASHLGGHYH
As to conditions: protein: recombinant; tags: N-terminal GST; dsDNA, one strand shown. The essentials: (§1)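 Binding signal is given per hexamer as its read frequency for a factor divided by its frequency in the tag-only sample. GST-fused human transcription factors were expressed in yeast, captured on glutathione beads, barcoded with DNA and pooled with that sample, then incubated with 200 nmole of a 16-mer random double-stranded DNA library in Tris/NaCl/DTT/glycerol buffer for 30 min at room temperature. The pools were then washed, crosslinked, proximity-ligated, amplified by PCR and sequenced on an Illumina NextSeq500.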

In the next assay the target is ETV5 (Homo sapiens, UniProt P41161 1-510). The following applies: protein: recombinant; tags: N-terminal GST; dsDNA, one strand shown. The essentials:
as §1

The target in another assay is HSF1 (Homo sapiens, UniProt Q00613 1-529). The following applies: protein: recombinant; tags: N-terminal GST; chain copies: 3; dsDNA, one strand shown. The essentials:
as §1

Another assay deals with T2, SPIC (Homo sapiens, UniProt Q8N5J4 1-248).
T2 sequence: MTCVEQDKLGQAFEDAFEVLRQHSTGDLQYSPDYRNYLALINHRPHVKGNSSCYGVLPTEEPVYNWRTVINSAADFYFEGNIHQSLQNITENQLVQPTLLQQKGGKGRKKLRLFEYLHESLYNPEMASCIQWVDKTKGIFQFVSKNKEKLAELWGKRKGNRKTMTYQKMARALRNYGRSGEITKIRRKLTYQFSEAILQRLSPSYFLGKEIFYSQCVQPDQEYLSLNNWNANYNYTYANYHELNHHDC
The following applies: protein: recombinant; tags: N-terminal GST; dsDNA, one strand shown. The essentials: as §1

The target in another assay is ELF4 (Homo sapiens, UniProt Q99607 1-663). The following applies: protein: recombinant; tags: N-terminal GST; dsDNA, one strand shown. The essentials: as §1
ELF4, sequence (Q99607 whole entry): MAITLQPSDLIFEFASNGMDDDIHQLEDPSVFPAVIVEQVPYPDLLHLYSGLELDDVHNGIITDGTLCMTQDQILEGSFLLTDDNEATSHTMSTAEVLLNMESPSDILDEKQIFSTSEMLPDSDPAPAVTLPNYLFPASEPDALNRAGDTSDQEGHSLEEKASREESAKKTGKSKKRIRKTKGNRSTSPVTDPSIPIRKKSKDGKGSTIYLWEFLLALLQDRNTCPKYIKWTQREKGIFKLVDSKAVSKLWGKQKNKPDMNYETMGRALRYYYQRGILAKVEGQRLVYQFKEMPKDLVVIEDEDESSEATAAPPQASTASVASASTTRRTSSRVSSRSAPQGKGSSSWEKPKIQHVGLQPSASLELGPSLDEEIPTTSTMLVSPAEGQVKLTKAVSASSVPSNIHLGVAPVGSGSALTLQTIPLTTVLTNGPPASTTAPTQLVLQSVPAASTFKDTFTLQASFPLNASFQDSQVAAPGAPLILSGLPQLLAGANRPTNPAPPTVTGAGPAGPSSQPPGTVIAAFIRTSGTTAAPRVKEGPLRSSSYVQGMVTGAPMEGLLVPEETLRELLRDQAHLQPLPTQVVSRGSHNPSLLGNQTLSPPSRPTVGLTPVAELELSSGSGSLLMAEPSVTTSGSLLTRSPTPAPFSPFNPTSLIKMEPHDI
The next assay concerns the target T3, ELK4 (Homo sapiens, UniProt P28324-2 1-405).
T3 sequence: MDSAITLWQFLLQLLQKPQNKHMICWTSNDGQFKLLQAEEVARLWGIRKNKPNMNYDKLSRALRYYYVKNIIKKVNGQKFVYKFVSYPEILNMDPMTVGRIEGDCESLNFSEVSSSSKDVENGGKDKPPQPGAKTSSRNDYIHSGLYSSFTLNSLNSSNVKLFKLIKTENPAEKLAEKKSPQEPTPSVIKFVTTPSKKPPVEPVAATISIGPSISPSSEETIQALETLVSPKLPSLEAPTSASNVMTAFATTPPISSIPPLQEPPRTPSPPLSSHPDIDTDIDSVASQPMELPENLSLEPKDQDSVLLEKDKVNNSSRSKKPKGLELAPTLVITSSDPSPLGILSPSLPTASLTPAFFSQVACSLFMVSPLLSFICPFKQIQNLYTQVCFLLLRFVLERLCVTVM
As to conditions: protein: recombinant; tags: N-terminal GST; dsDNA, one strand shown. In outline: as §1

The target in a further assay is T4, ETV2 (Homo sapiens, UniProt O00321 1-342).
T4 sequence: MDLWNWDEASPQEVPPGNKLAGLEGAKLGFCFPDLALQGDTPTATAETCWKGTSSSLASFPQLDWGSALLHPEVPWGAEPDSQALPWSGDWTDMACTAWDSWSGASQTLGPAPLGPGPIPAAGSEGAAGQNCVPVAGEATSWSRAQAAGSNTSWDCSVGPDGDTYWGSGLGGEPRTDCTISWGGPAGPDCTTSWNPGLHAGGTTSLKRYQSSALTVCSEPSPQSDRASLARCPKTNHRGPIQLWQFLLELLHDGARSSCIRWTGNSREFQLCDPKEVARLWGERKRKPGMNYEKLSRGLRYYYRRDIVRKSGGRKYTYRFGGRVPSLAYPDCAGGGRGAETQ
The following applies: protein: recombinant; tags: N-terminal GST; dsDNA, one strand shown. In outline: as §1

Another assay addresses T5, ELF3 (Homo sapiens, UniProt P78545 1-371).
T5 sequence: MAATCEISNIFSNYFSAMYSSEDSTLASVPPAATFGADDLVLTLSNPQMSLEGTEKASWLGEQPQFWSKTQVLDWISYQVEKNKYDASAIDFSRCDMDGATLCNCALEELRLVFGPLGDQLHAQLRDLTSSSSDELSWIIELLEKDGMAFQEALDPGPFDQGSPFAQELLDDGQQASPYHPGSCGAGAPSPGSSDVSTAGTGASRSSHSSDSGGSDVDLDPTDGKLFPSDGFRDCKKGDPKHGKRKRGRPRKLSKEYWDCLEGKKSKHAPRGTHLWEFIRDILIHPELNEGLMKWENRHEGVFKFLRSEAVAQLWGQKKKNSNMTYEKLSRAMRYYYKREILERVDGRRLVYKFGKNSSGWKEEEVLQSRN
The following applies: protein: recombinant; tags: N-terminal GST; dsDNA, one strand shown. The essentials: as §1

In another assay the target is CRX (Homo sapiens, UniProt O43186 1-299). As to conditions: protein: recombinant; tags: N-terminal GST; dsDNA, one strand shown. The essentials: as §1
CRX, sequence (O43186 whole entry): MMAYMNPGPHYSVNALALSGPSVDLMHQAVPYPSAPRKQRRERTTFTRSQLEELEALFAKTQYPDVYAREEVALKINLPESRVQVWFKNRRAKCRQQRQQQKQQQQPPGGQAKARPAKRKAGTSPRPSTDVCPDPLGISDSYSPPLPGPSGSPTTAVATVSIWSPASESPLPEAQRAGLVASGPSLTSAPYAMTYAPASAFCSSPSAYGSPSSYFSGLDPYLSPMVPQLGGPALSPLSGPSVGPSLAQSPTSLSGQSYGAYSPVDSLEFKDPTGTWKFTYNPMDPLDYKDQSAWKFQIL
The next assay addresses ETV1 (Homo sapiens, UniProt P50549 1-477). The following applies: protein: recombinant; tags: N-terminal GST; dsDNA, one strand shown. In outline:
as §1

A further assay addresses T6, ERF (Homo sapiens, UniProt P50548 1-548).
T6 sequence: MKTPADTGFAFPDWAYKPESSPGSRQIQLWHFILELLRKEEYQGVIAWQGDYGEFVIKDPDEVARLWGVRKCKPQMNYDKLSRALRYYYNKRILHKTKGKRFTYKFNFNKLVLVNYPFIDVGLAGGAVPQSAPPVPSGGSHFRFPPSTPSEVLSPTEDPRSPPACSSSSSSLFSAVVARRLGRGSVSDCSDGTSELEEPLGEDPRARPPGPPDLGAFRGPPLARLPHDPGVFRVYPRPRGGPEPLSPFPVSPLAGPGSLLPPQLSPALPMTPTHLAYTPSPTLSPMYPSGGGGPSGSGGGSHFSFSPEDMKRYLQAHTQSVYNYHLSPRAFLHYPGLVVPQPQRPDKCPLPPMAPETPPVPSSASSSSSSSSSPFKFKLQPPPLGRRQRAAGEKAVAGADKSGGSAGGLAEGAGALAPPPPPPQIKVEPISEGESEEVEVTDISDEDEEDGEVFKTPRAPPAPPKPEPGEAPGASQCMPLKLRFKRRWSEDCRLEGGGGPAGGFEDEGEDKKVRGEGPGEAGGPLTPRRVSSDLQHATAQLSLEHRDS
As to conditions: protein: recombinant; tags: N-terminal GST; dsDNA, one strand shown. In outline:
as §1

The target of a further assay is T7, ETV3L (Homo sapiens, UniProt Q6ZN32 1-361).
T7 sequence: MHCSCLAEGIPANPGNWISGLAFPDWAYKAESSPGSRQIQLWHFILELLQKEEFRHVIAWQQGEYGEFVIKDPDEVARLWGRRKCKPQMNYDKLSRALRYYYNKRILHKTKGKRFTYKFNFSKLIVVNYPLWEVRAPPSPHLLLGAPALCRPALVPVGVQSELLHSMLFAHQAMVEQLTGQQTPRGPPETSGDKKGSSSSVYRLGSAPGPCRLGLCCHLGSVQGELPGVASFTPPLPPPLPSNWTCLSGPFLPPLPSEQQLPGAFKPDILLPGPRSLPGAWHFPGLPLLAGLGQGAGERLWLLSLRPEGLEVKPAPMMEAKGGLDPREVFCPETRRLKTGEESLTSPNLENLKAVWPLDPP
As to conditions: protein: recombinant; tags: N-terminal GST; dsDNA, one strand shown. The essentials:
as §1

A further assay addresses T8, ETS2 (Homo sapiens, UniProt P15036 1-469).
T8 sequence: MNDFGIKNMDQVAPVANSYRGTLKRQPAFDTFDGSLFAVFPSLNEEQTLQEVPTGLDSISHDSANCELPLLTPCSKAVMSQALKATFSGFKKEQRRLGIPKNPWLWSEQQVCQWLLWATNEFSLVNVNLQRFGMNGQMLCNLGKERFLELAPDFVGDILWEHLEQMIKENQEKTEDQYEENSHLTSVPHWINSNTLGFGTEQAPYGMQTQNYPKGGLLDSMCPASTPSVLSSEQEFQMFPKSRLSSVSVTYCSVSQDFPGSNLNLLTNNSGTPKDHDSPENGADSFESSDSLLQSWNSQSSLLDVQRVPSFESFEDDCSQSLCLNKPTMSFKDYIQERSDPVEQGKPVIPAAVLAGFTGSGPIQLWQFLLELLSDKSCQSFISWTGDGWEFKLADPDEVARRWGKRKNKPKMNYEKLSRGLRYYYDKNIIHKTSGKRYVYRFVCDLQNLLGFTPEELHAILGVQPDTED
The following applies: protein: recombinant; tags: N-terminal GST; dsDNA, one strand shown. The essentials:
as §1

A further assay deals with T9, SPDEF (Homo sapiens, UniProt O95238 1-335).
T9 sequence: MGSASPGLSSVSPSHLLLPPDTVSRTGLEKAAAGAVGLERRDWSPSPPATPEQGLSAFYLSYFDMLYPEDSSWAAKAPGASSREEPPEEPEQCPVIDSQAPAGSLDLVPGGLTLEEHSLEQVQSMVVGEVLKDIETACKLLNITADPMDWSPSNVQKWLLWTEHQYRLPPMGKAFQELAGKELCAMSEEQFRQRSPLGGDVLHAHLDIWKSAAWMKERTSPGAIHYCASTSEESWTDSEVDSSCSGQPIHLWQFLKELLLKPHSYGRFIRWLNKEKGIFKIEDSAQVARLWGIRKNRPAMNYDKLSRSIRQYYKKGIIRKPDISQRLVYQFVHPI
As to conditions: protein: recombinant; tags: N-terminal GST; dsDNA, one strand shown. In outline:
as §1

The next assay deals with T10, ETV7 (Homo sapiens, UniProt Q9Y603 1-341).
T10 sequence: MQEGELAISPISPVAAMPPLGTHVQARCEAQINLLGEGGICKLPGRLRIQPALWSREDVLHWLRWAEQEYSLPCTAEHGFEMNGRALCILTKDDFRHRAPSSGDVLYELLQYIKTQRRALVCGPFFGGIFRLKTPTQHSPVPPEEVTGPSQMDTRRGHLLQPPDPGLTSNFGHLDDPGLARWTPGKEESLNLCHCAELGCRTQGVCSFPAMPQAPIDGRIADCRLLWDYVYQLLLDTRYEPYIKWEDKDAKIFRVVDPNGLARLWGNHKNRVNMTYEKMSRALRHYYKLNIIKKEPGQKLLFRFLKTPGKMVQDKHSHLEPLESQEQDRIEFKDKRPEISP
The following applies: protein: recombinant; tags: N-terminal GST; dsDNA, one strand shown. In outline:
as §1

For a further assay, the target named is T11, ELF5 (Homo sapiens, UniProt Q9UKW6-2 1-255).
T11 sequence: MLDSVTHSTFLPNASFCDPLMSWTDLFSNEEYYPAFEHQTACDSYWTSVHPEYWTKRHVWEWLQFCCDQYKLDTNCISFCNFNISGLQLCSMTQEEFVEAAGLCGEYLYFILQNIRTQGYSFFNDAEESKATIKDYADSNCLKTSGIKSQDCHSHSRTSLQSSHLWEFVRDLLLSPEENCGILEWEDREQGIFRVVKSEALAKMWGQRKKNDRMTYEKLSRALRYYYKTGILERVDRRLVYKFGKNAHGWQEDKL
The following applies: protein: recombinant; tags: N-terminal GST; dsDNA, one strand shown. The essentials:
as §1

The target in another assay is T12, ETV3 (Homo sapiens, UniProt P41162-2 1-143).
T12 sequence: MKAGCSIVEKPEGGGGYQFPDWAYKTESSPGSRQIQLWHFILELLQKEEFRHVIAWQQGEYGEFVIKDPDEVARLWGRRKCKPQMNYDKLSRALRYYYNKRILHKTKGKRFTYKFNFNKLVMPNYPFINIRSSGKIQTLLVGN
The following applies: protein: recombinant; tags: N-terminal GST; dsDNA, one strand shown. In outline: as §1

Another assay concerns the target ETV6 (Homo sapiens, UniProt P41212 1-452). The following applies: protein: recombinant; tags: N-terminal GST; dsDNA, one strand shown. The essentials: as §1

ETV1, sequence (P50549 whole entry): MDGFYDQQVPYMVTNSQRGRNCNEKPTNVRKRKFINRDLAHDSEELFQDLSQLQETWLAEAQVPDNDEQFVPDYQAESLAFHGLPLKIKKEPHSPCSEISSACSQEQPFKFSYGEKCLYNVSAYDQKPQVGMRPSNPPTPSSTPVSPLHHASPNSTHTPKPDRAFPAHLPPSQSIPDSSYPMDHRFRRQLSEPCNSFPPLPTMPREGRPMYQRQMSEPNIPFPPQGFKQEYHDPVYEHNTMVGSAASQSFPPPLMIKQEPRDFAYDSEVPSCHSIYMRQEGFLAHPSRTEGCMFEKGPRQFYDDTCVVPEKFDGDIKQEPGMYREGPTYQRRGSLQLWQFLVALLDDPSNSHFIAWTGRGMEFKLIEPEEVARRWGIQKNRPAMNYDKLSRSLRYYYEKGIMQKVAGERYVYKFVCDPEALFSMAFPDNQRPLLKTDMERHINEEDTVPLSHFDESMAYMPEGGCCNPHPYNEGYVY
HSF1, sequence (Q00613 whole entry): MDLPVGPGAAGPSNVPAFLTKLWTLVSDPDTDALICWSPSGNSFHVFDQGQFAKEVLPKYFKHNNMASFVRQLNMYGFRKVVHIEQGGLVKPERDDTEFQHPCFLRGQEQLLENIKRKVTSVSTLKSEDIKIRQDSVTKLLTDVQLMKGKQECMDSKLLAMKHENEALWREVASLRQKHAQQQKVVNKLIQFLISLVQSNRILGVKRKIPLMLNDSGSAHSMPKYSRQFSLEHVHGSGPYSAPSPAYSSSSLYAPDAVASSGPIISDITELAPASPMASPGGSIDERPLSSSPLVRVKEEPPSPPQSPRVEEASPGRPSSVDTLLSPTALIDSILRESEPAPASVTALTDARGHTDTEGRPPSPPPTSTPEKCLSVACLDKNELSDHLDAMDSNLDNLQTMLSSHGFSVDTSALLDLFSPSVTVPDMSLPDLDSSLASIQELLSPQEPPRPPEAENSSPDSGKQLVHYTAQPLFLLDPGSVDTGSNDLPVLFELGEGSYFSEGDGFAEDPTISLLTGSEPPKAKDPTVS
ETV6, sequence (P41212 whole entry): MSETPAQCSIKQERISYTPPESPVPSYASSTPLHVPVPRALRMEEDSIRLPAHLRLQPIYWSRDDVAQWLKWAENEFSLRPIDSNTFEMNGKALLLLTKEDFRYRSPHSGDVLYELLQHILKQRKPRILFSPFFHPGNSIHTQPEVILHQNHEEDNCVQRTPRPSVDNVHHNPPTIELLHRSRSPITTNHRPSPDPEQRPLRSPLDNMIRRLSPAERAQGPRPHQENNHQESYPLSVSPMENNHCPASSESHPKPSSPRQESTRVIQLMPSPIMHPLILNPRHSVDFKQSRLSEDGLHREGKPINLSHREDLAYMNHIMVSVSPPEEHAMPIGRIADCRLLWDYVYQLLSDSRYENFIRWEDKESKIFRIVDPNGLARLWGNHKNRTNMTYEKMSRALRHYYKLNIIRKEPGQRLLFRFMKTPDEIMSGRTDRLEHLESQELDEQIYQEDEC
ETV5, sequence (P41161 whole entry): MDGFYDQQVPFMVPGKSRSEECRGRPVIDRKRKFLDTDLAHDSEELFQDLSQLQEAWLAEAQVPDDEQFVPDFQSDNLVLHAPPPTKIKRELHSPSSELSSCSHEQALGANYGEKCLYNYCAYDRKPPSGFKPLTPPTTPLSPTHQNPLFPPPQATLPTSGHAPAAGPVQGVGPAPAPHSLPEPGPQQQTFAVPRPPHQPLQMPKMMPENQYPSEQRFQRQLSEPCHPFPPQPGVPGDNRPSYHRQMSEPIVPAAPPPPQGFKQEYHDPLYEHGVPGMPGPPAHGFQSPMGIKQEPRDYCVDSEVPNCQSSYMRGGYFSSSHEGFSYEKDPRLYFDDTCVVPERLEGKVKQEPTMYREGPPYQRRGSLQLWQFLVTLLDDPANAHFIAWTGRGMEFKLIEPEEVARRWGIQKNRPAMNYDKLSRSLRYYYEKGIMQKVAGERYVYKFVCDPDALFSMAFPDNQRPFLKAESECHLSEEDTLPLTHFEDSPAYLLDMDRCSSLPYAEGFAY

In the case of TTATAC, the binding signal was 1.35 fold enrichment (6-mer frequency, TF over GST control) with FEV; 1.29 fold enrichment (6-mer frequency, TF over GST control) with ETV5; 1.79 fold enrichment (6-mer frequency, TF over GST control) with HSF1; 1.42 fold enrichment (6-mer frequency, TF over GST control) with SPIC; 1.49 fold enrichment (6-mer frequency, TF over GST control) with ELF4; 1.38 fold enrichment (6-mer frequency, TF over GST control) in the assay with ELK4. For the same sequence, the binding signal is 1.38 fold enrichment (6-mer frequency, TF over GST control) with ETV2; 1.43 fold enrichment (6-mer frequency, TF over GST control) in the assay with ELF3; 2.54 fold enrichment (6-mer frequency, TF over GST control) with CRX; 1.5 fold enrichment (6-mer frequency, TF over GST control) with ETV1; 1.55 fold enrichment (6-mer frequency, TF over GST control) in the assay with ERF; 1.39 fold enrichment (6-mer frequency, TF over GST control) with ETV3L. In addition, the binding signal is 1.42 fold enrichment (6-mer frequency, TF over GST control) in the assay with ETS2; 1.38 fold enrichment (6-mer frequency, TF over GST control) with SPDEF; 1.53 fold enrichment (6-mer frequency, TF over GST control) in the assay with ETV7; 1.39 fold enrichment (6-mer frequency, TF over GST control) with ELF5; 1.37 fold enrichment (6-mer frequency, TF over GST control) with ETV3; 1.42 fold enrichment (6-mer frequency, TF over GST control) with ETV6.
